MEKK3 PB1 HTS – modulators (inhibitors or enhancers) of MEK5 binding to human MEKK3 PB1 domain; Q99759; bead-based flow cytometry, Alexa488-MEK5 binding to MEKK3; actives lie on both sides; 0 = blocked by unlabeled MEK5, 100 = vehicle; binding response (% of control), % at 10 µM; 290,000 compounds, 1.4% hits; AID 1529;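 active = binding response more than 3 SD above or below the average of its plate-row segment, actives on both sides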;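 also: Alexa488 bead fluorescence after subtracting the streptavidin-only scavenger bead signal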
SUMO Mot1 rescue – blocks SUMOylation pathway, rescuing yeast Mot1-301 growth | 320,000 compounds, 1% hits | growth rescue, % at 18.8 µM | S. cerevisiae Mot1-301 growth rescue, ATP luminescence, 38.5C; percent above DMSO median, 100 means doubled;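 active = every valid replicate shows activation above 250% relative to neutral control wells; inactive = the rest, any valid replicate at or below 250%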;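 also: OY570 slx delta 5 strain wells were the positive control but not used for scaling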
CHT PAM – human CHT allosteric activation; Q9GZV3; CHT-expressing cells, membrane potential dye, choline EC20; active compounds read high; LV-AA mutant CHT in HEK293 cells; B-score at 10 µM; 310,000 compounds, 0.49% hits;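 active = initial fluorescence not abnormally high and integrated response B-score, plate-corrected, over 3 SD above library mean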
Target sequence (Q9GZV3 whole entry, looked up): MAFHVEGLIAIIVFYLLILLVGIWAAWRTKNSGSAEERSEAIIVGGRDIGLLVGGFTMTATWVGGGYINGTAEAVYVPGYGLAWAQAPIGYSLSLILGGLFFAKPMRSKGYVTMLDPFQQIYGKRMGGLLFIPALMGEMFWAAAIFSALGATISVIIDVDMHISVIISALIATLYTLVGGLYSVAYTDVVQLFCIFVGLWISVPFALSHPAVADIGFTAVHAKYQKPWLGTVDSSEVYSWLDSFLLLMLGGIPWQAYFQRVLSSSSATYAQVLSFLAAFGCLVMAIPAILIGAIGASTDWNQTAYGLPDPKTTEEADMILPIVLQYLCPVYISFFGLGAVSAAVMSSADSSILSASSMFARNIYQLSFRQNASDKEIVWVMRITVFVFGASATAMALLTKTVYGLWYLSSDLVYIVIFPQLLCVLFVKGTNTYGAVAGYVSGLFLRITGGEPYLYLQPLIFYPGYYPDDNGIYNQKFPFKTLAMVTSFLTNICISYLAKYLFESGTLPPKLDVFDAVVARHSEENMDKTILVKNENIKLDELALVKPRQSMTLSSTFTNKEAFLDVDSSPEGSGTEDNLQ
MEKK2 mut-MEK5 – signal of MEK5 binding to mutant human MEKK2 PB1 domain; bead flow cytometry, Alexa488-MEK5 binding to MEKK2 mutant; percent response, % at 10 µM; 290,000 compounds, 0.35% hits; in the data active = percent response above about 24%, passing the limit was not always enough
MEKK2 WT-MEK5 – raises or lowers MEK5 binding to wildtype human MEKK2 PB1 domain. Q9Y2U5. bead flow cytometry, Alexa488-MEK5 binding to MEKK2 WT; actives lie on both sides. 290,000 compounds, 1.1% hits. binding response (% of control), % at 10 µM; in the data active = binding response below about 67% or above about 130%
CHT inh – inhibits the human high affinity choline transporter | CHT-expressing cells, membrane potential dye, choline response; active compounds read low | 310,000 compounds, 0.86% hits | B-score at 10 µM | Q9GZV3 | AID 488975;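 active = B-score over 3 SD under the library average, and starting fluorescence ratio not unusually high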;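 also: choline stimulus applied at its EC90 after an EC20 pre-addition; B-score computed on integrated fluorescence ratio after choline addition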
MEKK2wt confirm – raises or lowers MEK5 binding to wildtype human MEKK2, retest; AID 1892; bead flow cytometry, Alexa488-MEK5 binding to MEKK2 WT; actives lie on both sides; shares compounds with MEKK3 PB1 HTS; 5,900 compounds, 2.4% hits; binding response (% of control), % at 10 µM; in the data active = binding response below about 16% or above about 210%; inactive = in between
MEKK2mut confirm – signal of MEK5 binding to mutant human MEKK2, retest. shares compounds with MEKK3 PB1 HTS. bead flow cytometry, Alexa488-MEK5 binding to MEKK2 mutant. percent response, % at 10 µM. 5,900 compounds, 2% hits. AID 1893; in the data active = percent response mostly above about 71%, no sharp cut-off; inactive = mostly below about 38%;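 also: higher means compound restores mutant binding toward wildtype level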
MEKK3-MEK5 inh – MEKK3-MEK5 PB1 inhibition, single concentration confirmation | shares compounds with MEKK3 PB1 HTS | AID 1894 | bead flow cytometry, Alexa488-MEK5 binding to MEKK3; active compounds read low | binding response (% of control), % at 10 µM | 5,900 compounds, 1.8% hits;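 active = binding response below 72% of control, or above a set upper limit, though filed actives all read lower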;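 also: 100% = DMSO only wells and 0% = binding blocked by excess unlabeled MEK5; lower values mean stronger disruption of MEK5 binding to MEKK3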
Starred values were filed as active, the others as inactive; i = inactive; . = no result shown; [ ] = remark or other dose. Hits are enriched below; roughly 4.1% of the tested compounds scored in any of these assays.

SMILES | MEKK3 PB1 HTS | SUMO Mot1 rescue | CHT PAM | MEKK2 mut-MEK5 | MEKK2 WT-MEK5 | CHT inh | MEKK2wt confirm | MEKK2mut confirm | MEKK3-MEK5 inh
O=C(Cc1cccc(C(F)(F)F)c1)NCC(=O)Nc1cc(Cl)ccc1Cl | 101 | -7 | i | 0 | 97 | i | . | . | .
CN(C)CCC(=O)c1ccc(Cl)cc1 | 110 | 175 | i | 27* | 112 | i | 99 | -4 | 99
NCC(c1ccc(Cl)cc1Cl)c1c[nH]c2ccccc12 (centres undefined) | 109 | -11 | i | 19 | 141* | i | 137 | 23 | 105
CCCN(Cc1cc2cc(C)ccc2[nH]c1=O)C(=O)c1cccc([N+](=O)[O-])c1 | 130* | -15 | i | 24 | 127 | i | 102 | -11 | 94
COc1ccc(N(C(=O)CNC(=O)c2cccs2)C(C(=O)NCC2CCCO2)c2ccccc2)cc1OC (centres undefined) | 96 | 32 | i | -11 | 85 | i | . | . | .
CC(C)(C=O)C1=CC(=O)c2ccccc2C1=O | 154* | 181 | i | 1 | 105 | i | 96 | -2 | 99
COc1ccc(-c2cc(-c3nnc(COC(=O)CC4CCCC4)o3)c3ccccc3n2)cc1OC | 135* | 9 | i | 0 | 93 | i | 95 | -9 | 99
Cc1ccc(CSCCNC(=O)c2ccc(C)cc2)cc1 | 115 | 237 | i | -1 | 106 | i | . | . | .
Cc1ccccc1C(=O)NCC(=O)NNC(=O)c1cccc(Cl)c1 | . | 5 | . | . | . | . | . | . | .
CCOC(=O)c1ccc(N2CN(CC)CNC2=S)cc1 | 130* | 18 | i | 1 | 107 | i | 105 | 1 | 103
Cc1cccc(C)c1NC(=O)C(=O)NCCCN1CCOCC1 | 61*[inhibitor] | 11 | i | -1 | 93 | i | 100 | -1 | 103
N#C/C(=C\Nc1ccccc1O)c1nc2ccccc2o1 | 115 | 12 | i | -1 | 94 | i | . | . | .
C#CCOCCOCCOCCNc1nc(N2CCN(C(=O)[C@H]([C@@H](C)CC)n3cc([C@@H](N)Cc4ccc(O)cc4)nn3)CC2)nc(N2CCN(C(=O)[C@H](Cc3ccc(O)cc3)n3cc([C@@H](N)C(C)CC)nn3)CC2)n1 (some centres undefined) | 109 | -2 | i | 58* | 191* | i | 140 | 12 | 106
Cc1cc(C)c(C#N)c(N2CCSCC2)n1 | 2.0*[inhibitor] | -5 | i | -31 | 3.0*[inhibitor] | i | 84 | -14 | 96
CC1CCc2c(sc(NC(=O)CSc3nc4c(c(C(F)(F)F)n3)CCc3ccccc3-4)c2C(N)=O)C1 (centres undefined) | 101 | 24 | i | 17 | 111 | i | . | . | .
Cc1nc2ccccc2c2c1CC(C(C)(Cl)Br)O2 (centres undefined) | 107 | -28 | i | 4 | 99 | i | . | . | .
O=C(CN1CC(c2ccccc2)CC1=O)N/N=C/c1cc(Br)ccc1O (centres undefined) | 141* | 1 | i | 0 | 106 | i | 97 | -10 | 100
COc1ccc(C2c3ccc4ccccc4c3Oc3ncn(CCO)c(=N)c32)cc1 (centres undefined) | 115 | 17 | i | 20 | 151* | i | 143 | 27 | 95
CCN1CCN(c2cc(C)c3cc(NC(=O)c4ccccc4F)ccc3n2)CC1 | 105 | . | . | 17 | 118 | . | . | . | .
COc1ccc(NC(=O)CNc2cc(S(=O)(=O)N3CCOCC3)ccc2NCC2CCCO2)cc1 (centres undefined) | 103 | -1 | i | 1 | 98 | i | . | . | .
C=CCn1nnnc1SCC(=O)Nc1ccccc1C(=O)OC | 102 | -19 | i | 0 | 101 | i | . | . | .
CCOC(=O)C1CC2CC(C1)CN(C(=O)C1CCCCC1)C2 (centres undefined) | 102 | 7 | i | 2 | 100 | i | . | . | .
Cc1ccc(S(=O)(=O)N2CCN(C(=O)CCc3c[nH]c4ccccc34)CC2)c(C)c1 | . | 19 | . | . | . | . | . | . | .
O=C1N(Cc2cccc(Cl)c2)C[C@@H]2C[C@@H](c3c[nH]c4ccccc34)N3CCC[C@@]123 | 63*[inhibitor] | 3 | i | 22 | . | i | 84 | -10 | 72
Cc1ncc([N+](=O)[O-])n1Cc1ccccc1F | 109 | . | i | 0 | 100 | i | . | . | .
SMILES | MEKK3 PB1 HTS | SUMO Mot1 rescue | CHT PAM | MEKK2 mut-MEK5 | MEKK2 WT-MEK5 | CHT inh | MEKK2wt confirm | MEKK2mut confirm | MEKK3-MEK5 inh
COc1cc2c3nnc(-c4ccccc4)c-3cn(Cc3ccc(F)cc3)c2cc1OC | 99 | 126 | i | 36 | 166* | i | 187 | 48 | 113
COC(=O)C1C(=O)C2=C(CC1C)Nc1ccccc1NC2c1ccc(C)s1 (centres undefined) | 92 | -6 | i | -7 | 91 | i | . | . | .
Nc1c(N(CCO)C(=O)/C=C/c2ccco2)c(=O)[nH]c(=O)n1Cc1ccccc1 | 50*[inhibitor] | 3 | i | -4 | 61 | i | 99 | -8 | 102
CC(C)NCC(O)COC1CCC(C(C)(C)C)CC1 (centres undefined) | 104 | 16 | i | 5 | 106 | i | . | . | .
CC(OC(=O)Cc1ccc(F)cc1)C(=O)NCc1ccc2c(c1)OCO2 (centres undefined) | . | -3 | i | . | . | i | . | . | .
CCCCN(CC)CCCNC(=O)c1cc2c(-c3ccc(OC)c(OC)c3)nn(C)c2s1 | 108 | -5 | i | 23 | 135* | i | 107 | 13 | 102
Cc1cccc(NC(=S)NCCN2CCOCC2)c1 | 94 | 44 | i | -2 | 98 | i | . | . | .
CCN(CC)CCC(c1ccc2c(c1)OCO2)c1c(O)cc(OC)cc1OC (centres undefined) | 119 | -20 | i | 12 | 150* | i | 116 | 3 | 105
CC(C)CCn1c(CN2CCN(C(=O)c3ccco3)CC2)nc2c1c(=O)n(C)c(=O)n2C | 95 | -2 | i | 5 | 98 | i | . | . | .
O=C(Cn1cnc([N+](=O)[O-])n1)N/N=C/c1cc(Cl)ccc1O | 135* | 9 | i | 17 | 121 | i | 110 | 6 | 106

Source: PubChem
